Compounds with a hit are over-represented: about 7.9% of the library has one in this group of screens.
MCF10A rerep: DNA re-replication induction in MCF 10a cells; MCF 10A DNA re-replication, Hoechst nuclear intensity, 48 h; Potency, µM (highest dose often 46.1 µM), without a hit: at the top dose activity, positive = re-replication, hits mostly activators; 350,000 compounds, 2.9% hits; AID 624296; further: % of control where 0% means no effect; nearly all actives have a fitted effect of over 50% in size
KB-3-1 tox: KB-3-1 parental cell cytotoxicity | KB-3-1 viability, CellTiter-Glo ATP luminescence, 72 h | Potency, µM (doses to about 46.1 µM), usual class: cytotoxic | 400,000 compounds, 1.4% hits | AID 1347075; further: on the % scale 0 is the no-effect control and ±100 the full control effect; nearly all actives have a fitted effect of over 60% in size
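KB-3-1 parental drug-naive adenocarcinoma cells in DMEM/10% FBS, incubated 72 h at 37 C with pin-transferred compounds across a concentration series. Viability by CellTiter-Glo luminescence; concentration-response curves fitted after normalization.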
HT1080NT lethal: kills 2HG-producing HT-1080-NT fibrosarcoma cells; HT-1080-NT fibrosarcoma viability, CellTiter-Glo ATP luminescence, 48 h; Potency, µM (highest dose often 46.1 µM), inactives show at the highest dose activity, negative = less viability, actives largely listed as cytotoxic; 360,000 compounds, 1.6% hits; AID 686970;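 further: NT is the 2HG producing partner of a matched IDH1 knockdown line; 0% = DMSO-treated cells and -100% = media-only wells without cells; nearly all actives have a fitted effect of over 55% in size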
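Luminescent CellTiter-Glo readout after 48 hours of compound exposure at 37 degrees C defined viability of HT-1080-NT cells. Activity was normalized to DMSO wells and cell-free media wells; concentration-response curves were fitted and assigned curve classes.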
SW480 rerep: induces DNA re-replication in SW480 colon adenocarcinoma cells; SW480 DNA re-replication, Hoechst DNA content imaging, 48 h; Potency, µM (series often up to 46.1 µM), without a hit: at the highest dose re-replication activation, most hits filed as activators; 340,000 compounds, 1.8% hits; further: % of control where 0% means no effect; nearly all actives have a fitted effect of over 55% in size
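Hoechst fluorescence of nuclei (405 nm excitation, 500-530 nm emission) measured by plate-scanning imager after 48 hr compound exposure at 37 C; re-replication scored as increased number of nuclei with elevated intensity.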
HT1080 IDH1KD tx: toxicity to HT-1080 IDH1 knockdown cells (counter line); Potency, µM (series often up to 46.1 µM), without a hit: at the highest dose activity, negative = toxicity, hits mostly cytotoxic; 360,000 compounds, 2% hits; HT-1080 IDH1 knockdown viability, ATP luminescence, 48 h;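 further: 0% = DMSO wells and -100% = cell-free medium wells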
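Viability of IDH1-knockdown HT-1080 fibrosarcoma cells was assessed by CellTiter-Glo after 48 h at 37 °C with titrated compound; concentration-effect curves were classified by fit quality and response size.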
KB-V1 MDR tox: KB-V1 MDR subline cytotoxicity. KB-V1 MDR cells viability, CellTiter-Glo, 72 h. Potency, µM (series often up to 46.1 µM), usual class: cytotoxic. 400,000 compounds, 3.4% hits. AID 1347076; further: on the % scale 0 is the no-effect control and ±100 the full control effect; nearly all actives have a fitted effect of over 60% in size
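Potencies derive from concentration-effect curves fitted to normalized luminescence (CellTiter-Glo) of KB-V1 cells treated for 72 h at 37 degrees C in phenol-red-free DMEM containing 10% FBS.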
Active calls of the source: *; i = inactive; ? = inconclusive; . = no result given; ! = not confirmed by another sample; [ ] = another dose, or the depositor's remark. The call rests on the fitted dose curve; in most records, active means well fitted curve in the direction sought with a large enough effect; inconclusive means small, poorly fitted or top-dose-only effect, or another doubt; inactive means no such curve, though single readings can be large; an effect the other way counts as inactive or inconclusive. Potency means the concentration at half of the fitted maximal effect.

SMILES	MCF10A rerep	KB-3-1 tox	HT1080NT lethal	SW480 rerep	HT1080 IDH1KD tx	KB-V1 MDR tox
Cc1cc(Cl)ccc1OCc1cc(=O)n2c3c(sc2n1)CCCC3	.	i	.	.	.	i
O=C(Nc1ccc(F)cc1F)C1CCN(c2ncccn2)CC1	.	i	.	.	.	i
C=CCn1c(N)c(C(=O)NCC2CCCO2)c2nc3ccccc3nc21 (stereo not given)	-7%	i	?	9.2µM*	-23%	?
COc1cc(/C=N/Nc2nncn2/N=C/c2ccc(O)c(OC)c2)ccc1O	-5%	i	21µM*	0%	15µM*	23µM*
O=C(CSc1nc(=O)n(Cc2ccco2)c2c1CCC2)Nc1ccccc1C(F)(F)F	.	i	.	.	.	i
Cc1ccccc1Cn1nc(C)c(NC(=O)C2(C)CC2(Cl)Cl)c1C (stereo not given)	7%	i	1%	18µM*	1%	?
COc1ccc(-c2cc(C3CCN(C(=O)OC(C)(C)C)CC3)[nH]n2)cc1	15%	?	-7%	-15%	-10%	13µM*
CCOC(=O)N1CCN(S(=O)(=O)c2ccc(F)c(C(=O)Nc3ccc(C(C)C)cc3)c2)CC1	18%	i	-11%	8%	-11%	6.5µM*
Cc1ccc2c(CC(=O)NCc3ccco3)coc2c1C	12µM*	7.3µM*	5.2µM*	?	7.3µM*	5.8µM*
CCOC(=O)c1nn2c(C(F)(F)F)cc(-c3ccc(C)cc3)nc2c1Cl	.	i	.	.	.	i
CN(C)CCCNc1nc2cc(-c3cccc(Cl)c3)sc2c(=O)n1C	.	i	?	.	16µM*	i
COC(=O)[C@]12CCCCC=C1N(Cc1ccc3c(c1)OCO3)C(=O)[C@H](CC(=O)NCCc1ccccc1OC)C2	.	i	?	.	12µM*	i
Cc1ccc(C23CC4CC(CC(CN)(C4)C2)C3)cc1	?	?	18µM*	?	?	?
CC(=O)N[C@@H](Cc1c[nH]c2ccccc12)C(=O)OCC(=O)Nc1cc(C)on1	-17%	i	17%	-12%	12%	i
Cc1ccc2c(CNCCc3ccccc3)c(C(=O)O)n(Cc3ccccc3C)c2c1	.	i	.	.	.	i
CCCCCNc1nc2sc3c(c2c(=O)n1-c1cccc(Cl)c1)CCN(C)C3	?	?	15µM*	1%[9.22 µM]	?	i
Cc1c(C(=O)N2CCN(S(C)(=O)=O)CC2)oc2ccccc12	0%	i	6%	-1%	19%	i
CCOC(=O)c1sc2nc(C3CC3)cc(-c3ccc(OC)cc3)c2c1N	3.7µM*	i	15%	6.5µM*	6%	i
COc1ccccc1NC(=O)Cn1nnc(C(=O)NCc2cccs2)c1N	1.2µM*	2.1µM*!	2.3µM*	?	2.1µM*	5.8µM*
CCOC(=O)N1CCN(C(=O)c2ccc3nc(SCc4ccc(F)cc4)n(C)c3c2)CC1	17%	i	-8%	-4%[9.22 µM]	-7%	9.2µM*
CC(Sc1nn(-c2ccc(F)cc2)c(=S)s1)C(=O)c1c(N)n(C)c(=O)n(C)c1=O (stereo not given)	29%	?	-18%	-6%	-17%	6.5µM*
CC(=O)N1/C(=C/c2ccc(N(C)C)cc2)C(=O)c2ccccc21	?	?	3.3µM*	2.1µM*	?	i
CCc1ccc(NC(=O)CCc2nnc3n(C)c(=O)c4sccc4n23)cc1	.	i	.	.	.	i
Cc1ccc(CNC(=O)c2c(O)nc3ccccn3c2=O)cc1	.	i	.	.	.	?
Oc1c(Cl)cc(Cl)cc1C=Nc1ccc2c(c1)OCCO2	?	i	-18%	4%	-16%	i
SMILES	MCF10A rerep	KB-3-1 tox	HT1080NT lethal	SW480 rerep	HT1080 IDH1KD tx	KB-V1 MDR tox
Cc1cccc(C)c1NC(=O)C1(C)CCC(=O)N1c1cc(C(C)(C)C)nn1C (stereo not given)	.	i	?	.	13%	i
CN(C)C(=O)/C(C#N)=C\c1cc(Br)c(Sc2ccc(Cl)cc2)o1	4%	i	-18%	2%	5%	16µM*
CCCN1CCc2nc(N3CCN(c4ncccn4)CC3)ncc2C1	.	i	.	.	.	i
CCn1nnc(-c2ccccc2NC(=O)c2cc(OC)c(OC)c(OC)c2)n1	?	i	-13%	15µM*	6%	i
Cc1ccc(C(=O)CSC2=C(C#N)C(c3ccco3)C3=C(CC(C)(C)CC3=O)N2)cc1 (stereo not given)	?	?	-30%	?	?	i
Cc1ccc(Nc2nc(-c3cccnc3)nc3ccccc23)cc1	15µM*	?	?	9.2µM*	?	?
CC(=O)OCCN(C)c1cc(SC(C)C)c2nonc2c1[N+](=O)[O-]	?	i	?	?	?	i
CCCn1nnc(NC(=O)c2ccc(-c3cc(Cl)ccc3Cl)o2)n1	20%	i	-1%	3%	-3%	i
COc1ccc(OC)c(NC(=O)CSC2=C(C#N)C(c3ccco3)C3=C(CCCC3=O)N2)c1 (stereo not given)	?	i	-3%	16µM*	7%	i
O=C(O)c1cccc(-n2c(/C=C/c3ccccc3)nc3ccccc3c2=O)c1	15%	i	0%	?	-3%	i
CC1CCCCN1S(=O)(=O)c1ccc(C(=O)Nc2nnc(-c3ccccc3Cl)o2)cc1 (stereo not given)	?	?	?	23%	8.2µM*	16µM*
CN(C)CCNC(=O)C1Cc2c(-c3ccccc3Oc3ccccc3)ccnc2O1 (stereo not given)	.	i	?	.	23µM*	i
CCCCN(C)CCNC(=O)c1cc2c(-c3ccccc3F)nn(C)c2s1	5%	i	18µM*	-1%	?	i
Cc1ccc2nc(C)c(C(=O)NN=C3CCN(C)CC3)n2c1	?	i	5.2µM*	21µM*	5.2µM*	i
COC(=O)c1cc(NC(=O)c2cc3c(-c4ccccc4F)nn(C)c3s2)cc(C(=O)OC)c1	.	i	.	.	.	i
COc1ccc(N2CCN(C(=O)C3CCC(Cn4c(=S)[nH]c5ccccc5c4=O)CC3)CC2)cc1 (stereo not given)	18%	18µM*	11%	?	-2%	2.9µM*
CCNc1ccc(S(=O)(=O)N(C)C)cc1NCC(=O)Nc1ccccc1F	0%	i	8%	-11%	4%	i
COC(=O)c1ccc(NS(=O)(=O)c2ccc3c(c2)n(C)c(=O)c(=O)n3C)cc1	.	i	.	.	.	?
S=C=Nc1ccc(N=C=S)cc1	-1%	.	.	-13%	.	.

Source: PubChem BioAssay (National Center for Advancing Translational Sciences (NCATS))
